According to PubChem BioAssay (NCI):
This is part of a sample that, as a whole, favours compounds with a hit. Of some 83,000 tested, about 20% had one in any assay.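 Method: cells in 96-well plates; compound added at one concentration; 48 h incubation; percent growth measured; values under 10 scored active.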 Unmarked numbers belong to inactive results. Calls of active or inactive are those of the source.

test system: SK-MEL-5 melanoma; test: NCI-60 one-dose screen, 48 h (100 = growth as untreated, 0 = no growth, -100 = all killed); conditions: 10 µM unless noted

SMILES	growth
COc1ccc(C=Nc2c(C(=O)Nc3cccc(Cl)c3C)sc3nc(C)c(C(=O)/C=C/c4ccc(OC)cc4)cc23)cc1	3.54% (active)
CCOC(=O)CNC1=C(Cl)C(=O)N(Cc2ccc(Cl)cc2)C1=O	102%
COc1ccc(/C=C(\C(=O)NCc2cccnc2)S(=O)(=O)c2ccccc2)cc1OC	64.6%
COc1cc2c(c(OC)c1OC)CCC(c1cccc(C(=O)Nc3ccc(Br)cc3)c1)O2 (stereo not given)	55%
Nc1cc(-c2ccc(Cl)cc2)nn1-c1nnc(/C=C/c2ccco2)c(=O)[nH]1	46%
N#C/C(=C\c1ccc(-c2cccc(Cl)c2)o1)C(=O)Nc1ncc(Cc2ccc(Cl)cc2)s1	89.9%
CCOC(=O)c1c(C)nc2c(c1N)C(=O)C(=O)N2Cc1ccc(OC)cc1	81%
c1csc(-c2cn3nc(-c4c[nH]c5ccccc45)sc3n2)c1	19.5%
FC(F)(F)c1[nH]ncc1-c1nc2ccc3[nH]ncc3c2c2c1CCCC2	-73.7% (active)
COc1cc(-c2nccc3[nH]c(-c4cccc5[nH]ccc45)nc23)cc(OC)c1OC	-45.8% (active)
COc1ccc2[nH]cc(-c3nonc3-c3c[nH]c4ccc(Br)cc34)c2c1	78.1%
CC(=O)c1c(Nc2cccc(F)c2)[nH]c2c(Cl)cc(Cl)c(Cl)c2c1=O	-68.7% (active)
CCOC(=O)NC(=S)n1oc(=O)c2ccccc21	108%
O=S(Nc1ccccc1)c1ccc(Cl)cc1 (stereo not given)	99.8%
Nc1c(Br)cc2c(c1Br)Cc1cc([N+](=O)[O-])ccc1-2	91.4%
CCCN(CCSSCCNc1nc(N(C)O)nc(N(C)O)n1)c1nc(N(C)O)nc(N(C)O)n1	80.9%
COC(=O)c1sccc1-c1cc(O)c(C(=O)Nc2ccccc2)s1	102%
N#Cc1c(-c2ccc(Cl)cc2)nc(NN=Cc2ccc[nH]2)nc1N1CCOCC1	85.2%
Clc1ccc(-c2nc(C(Cl)Cl)nc3cc(-c4ccccc4)nn23)cc1	82.2%
C/C(=N\Nc1ccccc1)c1ccc(NC2=CC(=O)c3ccccc3C2=O)cc1	-10.5% (active)

SMILES	growth
COc1ccc(/C=C(/C(=O)N2CCNCC2)c2cc(OC)c(OC)c(OC)c2)cc1O	40%
CCN(CC)CCCC(Cc1ccccc1)Nc1c2ccc(Cl)cc2nc2ccc(OC)cc12 (stereo not given)	-93.6% (active)
Fc1ccc2[nH]cc(-c3nc(-c4c[nH]c5c(Cl)nccc45)cs3)c2c1	60.4%
Fc1ccc(/C=C/[C@@H]2C[C@@H](F)CCO2)cc1	98%
Cc1ccccc1N1CCN(C(=S)c2ccccc2)CC1	96.8%
N#Cc1ccc(/C=C/c2cn(-c3ccccc3)nc2-c2cccc([N+](=O)[O-])c2)cc1	72.7%
Cc1[nH]c(C(=O)Nc2ccccc2OC2CCN(CCN3CCOCC3)CC2)c(Cl)c1Cl	87.9%
COc1ccc(C(O)c2cc3c(N)c(C(=O)Nc4cccc5ccccc45)sc3nc2C)cc1 (stereo not given)	-47.4% (active)
Cc1ccc(C(=O)c2ccc(CC(=O)N/N=C/c3cccc(O)c3O)n2C)cc1	34.6%
CCC(C)(C)c1ccc(Nc2ccc(Nc3ccc(C(C)(C)CC)cc3)cc2)cc1	99.2%
O=C(Nc1ccc(Nc2ccncc2)cc1)c1ccc(Nc2ccnc3ccc([N+](=O)[O-])cc23)cc1	97.5%
CCCCNC(=O)c1ccc2c(c1)nc(-c1ccccc1)n2C1CCCCC1	93.7%
Cc1ccc(NC(=O)c2cc3ccccc3cc2O)c(C)c1	49.4%
CCOC(=O)C(CCN(C)C)c1ccccc1 (stereo not given)	103%
CC(O)Cc1c[nH]c(=O)[nH]c1=O (stereo not given)	109%
COCCn1cc(-c2nc(-c3c[nH]c4ncccc34)cs2)c2ccccc21	34.3%
CC1SC(c2ccccc2O)N(NC(=O)CCC(=O)c2nc3ncccc3[nH]2)C1=O (stereo not given)	95.1%
COC12C=C/C(=C(/C(=O)OCCSc3ccnn3C)C(=O)CCCCCCCCC3(OC)C=C/C(=C(/C(=O)OCCSc4ccnn4C)C(=O)CCCCCCCC1)O3)O2	-70% (active)
COC1C(O)CC(OC2CC(OC3CC(O[C@@H]4C(=O)c5c(cc6cc(OC7CC(OC8CC(O)C(O)C(C)O8)C(O)C(C)O7)c(C)c(O)c6c5O)CC4[C@H](OC)[C@@H](O)C(C)=O)OC(C)C3O)OC(C)C2O)OC1C (stereo not given in full)	-65.2% (active)
CNC(=O)c1cc(Oc2ccc3c(c2)sc2nc(-c4ccc(NC(=O)[C@@H](NC(=O)OC)C(C)C)cc4)cn23)ccn1	5.33% (active)
